Test results taken from PubChem BioAssay AID1220 (Sanford-Burnham Center for Chemical Genomics, 2008).
Screen size: about 190,000 compounds; about 1,300 (0.68%) were called active. This is one part of a sample in which actives are shown more often than they occur. Cut-off read from the data, not from the text of the source: active = inhibition above about 50%; inactive = the rest.

What follows are molecules tested against Mannose-6-phosphate isomerase (Homo sapiens) (UniProt P34949) (assay: human PMI inhibitors, high substrate, primary screen, biochemical, fluorescence intensity, high mannose 6-phosphate (AID 1220)). Conditions: recombinant PMI enzyme, coupled fluorescence intensity; at 20 µM; active compounds read high.
Mannose-6-phosphate isomerase (Homo sapiens), sequence (P34949 whole entry, looked up): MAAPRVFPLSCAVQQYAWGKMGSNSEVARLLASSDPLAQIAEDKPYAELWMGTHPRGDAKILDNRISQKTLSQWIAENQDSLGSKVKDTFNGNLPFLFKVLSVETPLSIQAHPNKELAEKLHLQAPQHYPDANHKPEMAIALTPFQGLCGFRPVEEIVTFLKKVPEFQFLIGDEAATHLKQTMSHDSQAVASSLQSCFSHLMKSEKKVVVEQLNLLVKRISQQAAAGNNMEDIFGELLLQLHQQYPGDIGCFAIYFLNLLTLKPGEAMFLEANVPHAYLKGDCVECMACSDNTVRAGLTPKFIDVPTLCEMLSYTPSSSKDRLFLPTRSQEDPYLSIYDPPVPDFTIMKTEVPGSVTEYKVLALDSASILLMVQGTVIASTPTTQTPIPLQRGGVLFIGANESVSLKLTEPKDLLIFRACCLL

inhibition, active:
Cc1oc(/N=C/c2c(O)ccc3ccccc23)c(C#N)c1C 53.7%
COc1cc(C(=O)ON=C2C(C)=CC(=O)C=C2C)cc(OC)c1OC 71.8%
Cc1noc(C)c1S(=O)(=O)N1CCC(C(=O)NCCCN2CC(C)CC(C)C2)CC1 (centres undefined) 54.6%
Cn1c2ccccc2c(=O)n2c(=O)c3ccccc3cc12 54.4%
N#Cc1cccc(N=Cc2c(O)ccc3ccccc23)c1 64.6%
O=C(CNc1ccc2ccccc2c1)NNC1=NCCC1 52.9%

inhibition, inactive:
Cc1ccc(NC(=S)Nc2ccc3cn[nH]c3c2)c(C)c1 44%
COc1ccc(Cl)cc1CSc1n[nH]c(C)n1 8.9%
CCOC(=O)N1CCC2(CC1)C(C#N)=C(N)Oc1c2c(C)nn1-c1cccc(Cl)c1 -99.5%
Cc1oc(C)c2c(=O)ccc3c(c12)OC(N)=C(C#N)C3c1ccccc1 (centres undefined) 2.8%
O=C(OCCOCCN=C1NS(=O)(=O)c2ccccc21)C1CC(=O)N(c2ccccc2)C1 (centres undefined) -2.6%
CC(C)(C)n1nnnc1SCC(=O)Nc1nn(-c2ccccc2)nc1C(N)=O 0.7%
O=C(O)c1ccccc1SCC(=O)N1CCc2ccccc21 -1.8%
Cc1cc(C(=O)N/N=C/c2ccc3c(c2)OCO3)c(C)n1-c1ccc(F)cc1 -30.4%
COc1cccc(C(c2sc3nc(C)nn3c2O)N2CCc3ccccc3C2)c1 (centres undefined) 42.6%
COc1ccc(/C=C2\CC/C(=C\c3ccc(OC)c(OC)c3)C2=O)cc1OC 20.6%
COc1ccc(Br)cc1CN1CCN(C(=O)c2ccc(OC)c(OC)c2)CC1 2.3%
CCOc1ccc(N(CC(=O)N2CCCC2)S(=O)(=O)c2c(C)noc2C)cc1 0.9%
COc1ccc2nc3ccccc3nc2c1NC(=O)c1ccc(Cl)cc1Cl 17.8%
COc1cc(CNc2ccc(N3CCN(C(C)=O)CC3)cc2)ccc1OCc1ccccc1 38.7%
COCCNC(=O)C(C(=O)c1ccc(F)cc1)n1cc(C)ccc1=O (centres undefined) 19.5%
Cc1ccccc1NC1=C/C(=N\S(=O)(=O)c2cccs2)c2ccccc2C1=O 17.2%
O=C(O)c1ccc(Cl)c(S(=O)(=O)Nc2ccccc2N2CCOCC2)c1 -3.7%
N#CCC1c2ccccc2CCN1C(=O)Nc1cccc(Cl)c1 (centres undefined) 15.2%
Cc1ccc2nc3c(cc2c1)c(NC(=O)c1cccnc1)nn3C 13.2%
O=C(COC(=O)CCc1ccccc1)Nc1cc(S(=O)(=O)N2CCOCC2)ccc1N1CCCC1 7.1%
O=C1C(Nc2ccccc2)=C/C(=N/S(=O)(=O)c2cccs2)c2ccccc21 40.7%
CC(C)C(=O)Nc1ccc2nn(-c3ccccc3)nc2c1 -0.5%
Cn1c(C(=O)N2CCCc3ccccc32)cc2sccc21 -3.3%
